# About 8,800 targets were measured; listed, in parts, are those with a hit and a random draw of the rest. About 0.5% of all pairs of compound and target were hits.
# Compound: CC[C@@H]1C(=O)N(C)c2cnc(Nc3ccc(C(=O)N[C@H]4CC[C@H](N5CCN(CC6CC6)CC5)CC4)cc3OC)nc2N1C(C)C [volasertib]
# Test: log2 fold change, soluble protein after heating vs DMSO (PISA); higher = thermal stabilisation; K562 lysate, 10 uM; active = over 0.2 and 3.5 SD of the protein, either way, in both replicates (recomputed)
# Procedure, shortened: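 K562 pellets were dounce-homogenised in PBS pH 7.4 with 1 mM MgCl2, and the crude extract at 1 mg/mL protein was treated with 10 μM compound for 30 min. Aliquots were heated for 3 min across 48°C-58°C, pooled, and brought to 0.5% NP-40 at 4°C; soluble protein was the supernatant after 21,000xg for 90 min. Soluble protein was quantified by TMTpro 16plex LC-MS/MS with channel sums equalised, and reported as log2 fold change in thermal stability against DMSO controls, with values from duplicates.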
# UniProt Q9UFN0, sequence (Q9UFN0 whole entry, looked up): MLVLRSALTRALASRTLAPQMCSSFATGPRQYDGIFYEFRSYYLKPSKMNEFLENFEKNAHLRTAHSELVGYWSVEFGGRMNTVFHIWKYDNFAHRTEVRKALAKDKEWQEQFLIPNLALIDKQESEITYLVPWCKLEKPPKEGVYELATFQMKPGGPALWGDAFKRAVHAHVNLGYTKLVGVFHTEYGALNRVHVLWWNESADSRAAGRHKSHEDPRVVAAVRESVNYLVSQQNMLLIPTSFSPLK
# UniProt Q86XI2, sequence (Q86XI2 whole entry, looked up): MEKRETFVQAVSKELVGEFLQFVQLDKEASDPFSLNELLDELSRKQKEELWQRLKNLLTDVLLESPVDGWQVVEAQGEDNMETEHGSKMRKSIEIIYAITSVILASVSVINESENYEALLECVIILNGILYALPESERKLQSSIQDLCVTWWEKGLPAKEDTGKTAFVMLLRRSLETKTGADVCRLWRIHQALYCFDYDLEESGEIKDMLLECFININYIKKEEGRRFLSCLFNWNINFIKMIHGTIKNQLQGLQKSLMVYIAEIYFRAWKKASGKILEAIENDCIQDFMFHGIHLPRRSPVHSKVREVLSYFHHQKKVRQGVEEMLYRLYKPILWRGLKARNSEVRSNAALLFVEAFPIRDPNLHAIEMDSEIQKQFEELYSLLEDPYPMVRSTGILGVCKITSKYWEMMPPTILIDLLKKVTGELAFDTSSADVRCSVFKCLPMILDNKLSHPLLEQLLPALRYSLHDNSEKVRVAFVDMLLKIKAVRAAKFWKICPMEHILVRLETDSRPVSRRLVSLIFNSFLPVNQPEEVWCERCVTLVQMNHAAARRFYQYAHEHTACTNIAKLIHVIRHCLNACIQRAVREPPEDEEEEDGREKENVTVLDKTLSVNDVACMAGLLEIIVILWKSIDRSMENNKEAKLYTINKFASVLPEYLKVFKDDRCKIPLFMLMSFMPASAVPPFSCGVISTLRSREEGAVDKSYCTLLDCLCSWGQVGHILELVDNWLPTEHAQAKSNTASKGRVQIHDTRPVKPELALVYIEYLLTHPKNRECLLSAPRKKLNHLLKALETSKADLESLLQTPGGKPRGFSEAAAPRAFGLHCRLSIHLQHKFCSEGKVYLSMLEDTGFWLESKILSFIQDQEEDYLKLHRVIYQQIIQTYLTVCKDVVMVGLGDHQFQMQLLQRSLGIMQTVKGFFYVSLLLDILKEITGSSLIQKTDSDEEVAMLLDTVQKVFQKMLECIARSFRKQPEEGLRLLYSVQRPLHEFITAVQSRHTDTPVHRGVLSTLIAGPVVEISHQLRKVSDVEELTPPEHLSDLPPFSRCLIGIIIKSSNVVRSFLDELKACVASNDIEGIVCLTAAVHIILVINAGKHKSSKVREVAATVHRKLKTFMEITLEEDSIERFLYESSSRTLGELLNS
# UniProt P20585, sequence (P20585 whole entry, looked up): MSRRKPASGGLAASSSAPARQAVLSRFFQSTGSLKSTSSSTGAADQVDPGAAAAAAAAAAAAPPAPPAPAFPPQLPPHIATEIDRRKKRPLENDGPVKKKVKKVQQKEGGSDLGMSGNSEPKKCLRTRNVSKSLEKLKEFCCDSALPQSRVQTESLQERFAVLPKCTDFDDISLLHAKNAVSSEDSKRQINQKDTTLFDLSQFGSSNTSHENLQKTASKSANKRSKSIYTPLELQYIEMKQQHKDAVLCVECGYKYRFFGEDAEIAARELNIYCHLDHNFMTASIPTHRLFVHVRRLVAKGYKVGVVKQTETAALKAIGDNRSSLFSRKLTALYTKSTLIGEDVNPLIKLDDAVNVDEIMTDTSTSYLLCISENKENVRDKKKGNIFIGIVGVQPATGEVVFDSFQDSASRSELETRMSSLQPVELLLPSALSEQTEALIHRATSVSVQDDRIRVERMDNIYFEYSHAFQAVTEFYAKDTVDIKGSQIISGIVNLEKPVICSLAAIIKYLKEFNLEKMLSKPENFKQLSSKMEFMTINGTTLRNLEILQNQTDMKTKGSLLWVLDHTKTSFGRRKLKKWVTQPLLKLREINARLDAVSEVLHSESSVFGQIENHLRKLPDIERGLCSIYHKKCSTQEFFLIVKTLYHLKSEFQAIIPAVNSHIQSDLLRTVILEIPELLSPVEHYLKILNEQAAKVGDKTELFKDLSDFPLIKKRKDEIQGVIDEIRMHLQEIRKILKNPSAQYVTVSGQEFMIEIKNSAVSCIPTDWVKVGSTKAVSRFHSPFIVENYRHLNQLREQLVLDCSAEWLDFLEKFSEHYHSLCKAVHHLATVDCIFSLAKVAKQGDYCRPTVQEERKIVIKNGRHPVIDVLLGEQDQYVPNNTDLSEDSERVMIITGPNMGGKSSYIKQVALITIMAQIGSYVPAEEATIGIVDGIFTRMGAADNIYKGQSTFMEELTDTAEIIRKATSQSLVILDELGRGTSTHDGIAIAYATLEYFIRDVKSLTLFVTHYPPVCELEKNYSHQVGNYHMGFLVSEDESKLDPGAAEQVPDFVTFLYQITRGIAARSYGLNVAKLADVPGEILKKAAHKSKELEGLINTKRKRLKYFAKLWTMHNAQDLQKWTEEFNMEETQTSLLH
# UniProt P43246, sequence (P43246 whole entry, looked up): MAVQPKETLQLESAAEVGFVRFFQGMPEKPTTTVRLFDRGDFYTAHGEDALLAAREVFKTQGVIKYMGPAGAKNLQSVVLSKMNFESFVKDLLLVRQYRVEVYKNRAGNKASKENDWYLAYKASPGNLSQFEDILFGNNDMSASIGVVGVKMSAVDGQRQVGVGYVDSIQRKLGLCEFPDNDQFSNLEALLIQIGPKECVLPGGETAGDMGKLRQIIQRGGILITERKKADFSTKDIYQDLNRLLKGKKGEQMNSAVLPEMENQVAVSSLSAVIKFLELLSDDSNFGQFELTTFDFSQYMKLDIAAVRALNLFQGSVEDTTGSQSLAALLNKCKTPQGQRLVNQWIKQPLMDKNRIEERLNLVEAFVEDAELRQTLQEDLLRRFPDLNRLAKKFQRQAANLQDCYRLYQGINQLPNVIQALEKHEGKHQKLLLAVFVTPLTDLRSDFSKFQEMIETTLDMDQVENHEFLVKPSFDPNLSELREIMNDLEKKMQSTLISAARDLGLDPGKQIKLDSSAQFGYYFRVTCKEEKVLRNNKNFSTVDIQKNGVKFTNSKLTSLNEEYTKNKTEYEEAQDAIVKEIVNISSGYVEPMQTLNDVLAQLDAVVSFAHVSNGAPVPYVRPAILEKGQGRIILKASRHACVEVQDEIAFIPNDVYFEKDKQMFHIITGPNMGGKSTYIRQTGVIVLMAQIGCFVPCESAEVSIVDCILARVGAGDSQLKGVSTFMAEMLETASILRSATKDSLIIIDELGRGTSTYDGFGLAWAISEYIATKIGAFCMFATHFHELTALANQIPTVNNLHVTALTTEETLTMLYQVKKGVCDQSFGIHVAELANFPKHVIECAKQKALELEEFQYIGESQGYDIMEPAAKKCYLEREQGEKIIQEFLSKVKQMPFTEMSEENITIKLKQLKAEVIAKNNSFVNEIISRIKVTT
# UniProt Q6GQQ9, sequence (Q6GQQ9 whole entry, looked up): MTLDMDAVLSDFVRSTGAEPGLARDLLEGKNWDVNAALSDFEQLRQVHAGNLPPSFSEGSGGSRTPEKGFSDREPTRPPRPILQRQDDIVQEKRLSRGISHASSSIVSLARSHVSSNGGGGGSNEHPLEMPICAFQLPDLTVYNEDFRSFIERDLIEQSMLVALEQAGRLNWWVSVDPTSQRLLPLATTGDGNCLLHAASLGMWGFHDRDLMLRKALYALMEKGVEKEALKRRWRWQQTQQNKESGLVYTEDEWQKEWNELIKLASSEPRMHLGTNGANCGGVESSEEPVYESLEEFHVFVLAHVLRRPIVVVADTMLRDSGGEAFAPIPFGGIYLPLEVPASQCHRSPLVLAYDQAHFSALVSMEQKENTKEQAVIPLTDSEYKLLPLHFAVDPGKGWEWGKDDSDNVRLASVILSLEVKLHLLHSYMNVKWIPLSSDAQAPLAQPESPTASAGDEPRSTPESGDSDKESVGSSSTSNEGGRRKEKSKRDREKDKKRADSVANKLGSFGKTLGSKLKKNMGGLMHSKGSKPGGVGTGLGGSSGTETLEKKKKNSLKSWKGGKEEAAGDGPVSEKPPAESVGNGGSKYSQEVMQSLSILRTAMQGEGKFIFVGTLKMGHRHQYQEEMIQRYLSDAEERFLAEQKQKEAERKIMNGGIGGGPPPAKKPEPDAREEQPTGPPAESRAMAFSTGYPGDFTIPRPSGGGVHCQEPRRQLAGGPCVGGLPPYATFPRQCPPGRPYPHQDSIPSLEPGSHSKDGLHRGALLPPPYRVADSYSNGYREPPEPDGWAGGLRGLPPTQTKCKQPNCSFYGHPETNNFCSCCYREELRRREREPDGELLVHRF
# UniProt Q9Y530, sequence (Q9Y530 whole entry, looked up): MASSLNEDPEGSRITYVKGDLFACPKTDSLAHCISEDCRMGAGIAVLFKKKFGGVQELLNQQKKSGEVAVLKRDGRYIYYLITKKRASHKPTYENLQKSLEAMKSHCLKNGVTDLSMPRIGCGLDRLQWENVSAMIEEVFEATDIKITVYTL
# UniProt Q13416, sequence (Q13416 whole entry, looked up): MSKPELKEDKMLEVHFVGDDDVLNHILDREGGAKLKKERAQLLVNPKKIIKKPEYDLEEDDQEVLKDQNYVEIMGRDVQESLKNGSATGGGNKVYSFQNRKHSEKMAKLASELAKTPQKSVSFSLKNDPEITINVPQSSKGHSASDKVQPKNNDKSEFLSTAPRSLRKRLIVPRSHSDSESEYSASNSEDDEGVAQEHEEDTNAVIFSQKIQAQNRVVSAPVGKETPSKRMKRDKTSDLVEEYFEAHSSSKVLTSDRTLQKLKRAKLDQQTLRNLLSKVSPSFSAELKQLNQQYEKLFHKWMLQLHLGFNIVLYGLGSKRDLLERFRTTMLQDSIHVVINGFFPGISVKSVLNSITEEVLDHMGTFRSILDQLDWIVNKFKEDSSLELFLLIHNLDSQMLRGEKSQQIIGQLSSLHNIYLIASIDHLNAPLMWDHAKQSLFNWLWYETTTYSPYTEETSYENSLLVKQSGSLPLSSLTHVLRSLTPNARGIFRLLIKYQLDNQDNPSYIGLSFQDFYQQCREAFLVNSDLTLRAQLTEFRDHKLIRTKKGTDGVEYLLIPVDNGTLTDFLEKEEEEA
row,Target,log2 fold change
1,ORC2 (UniProt Q13416),-0.048 (inactive)
2,NIPSNAP3A (UniProt Q9UFN0),0.019 (inactive)
3,N6AMT1 (UniProt Q9Y5N5),-0.04 (inactive)
4,OTUD7B (UniProt Q6GQQ9),-0.049 (inactive)
5,MSH2 (UniProt P43246),-0.068 (inactive)
6,MRPL53 (UniProt Q96EL3),0.057 (inactive)
7,NFKBIE (UniProt O00221),-0.106 (inactive)
8,NCAPH2 (UniProt Q6IBW4),-0.002 (inactive)
9,MRPS18A isoform 2 (UniProt Q9NVS2),-0.019 (inactive)
10,NOB1 (UniProt Q9ULX3),-0.02 (inactive)
11,NCAPG2 (UniProt Q86XI2),-0.006 (inactive)
12,NUMB (UniProt P49757),-0.015 (inactive)
13,OARD1 (UniProt Q9Y530),-0.031 (inactive)
14,NF1 (UniProt P21359),-0.048 (inactive)
15,NTMT1 (UniProt Q9BV86),-0.024 (inactive)
16,MYD88 isoform 6 (UniProt Q99836),-0.075 (inactive)
17,NUSAP1 (UniProt Q9BXS6),0.004 (inactive)
18,MVB12A (UniProt Q96EY5),-0.001 (inactive)
19,NAT1 (UniProt P18440),0.009 (inactive)
20,MSH3 (UniProt P20585),-0.031 (inactive)
21,NCK1 (UniProt P16333),-0.011 (inactive)
22,NGLY1 (UniProt Q96IV0),-0.034 (inactive)
23,NOA1 (UniProt Q8NC60),-0.024 (inactive)

# From the supplement of paper PMC10849652
